Compound activity: PubChem, National Center for Advancing Translational Sciences (NCATS)
Hits are enriched below; roughly 6.9% of the tested compounds scored in any of these assays.
VDR inh: vitamin D3 receptor (human) inhibition. VDR-SRC2-3 peptide fluorescence polarization, 2 h. Potency, µM, for the others: max response, negative = inhibition, hits mostly inhibitors. 0.93% of 400,000 active. AID 504847; also: % is scaled to controls: 0 for no effect and ±100 for the full control effect
Target sequence (P11473 whole entry, looked up): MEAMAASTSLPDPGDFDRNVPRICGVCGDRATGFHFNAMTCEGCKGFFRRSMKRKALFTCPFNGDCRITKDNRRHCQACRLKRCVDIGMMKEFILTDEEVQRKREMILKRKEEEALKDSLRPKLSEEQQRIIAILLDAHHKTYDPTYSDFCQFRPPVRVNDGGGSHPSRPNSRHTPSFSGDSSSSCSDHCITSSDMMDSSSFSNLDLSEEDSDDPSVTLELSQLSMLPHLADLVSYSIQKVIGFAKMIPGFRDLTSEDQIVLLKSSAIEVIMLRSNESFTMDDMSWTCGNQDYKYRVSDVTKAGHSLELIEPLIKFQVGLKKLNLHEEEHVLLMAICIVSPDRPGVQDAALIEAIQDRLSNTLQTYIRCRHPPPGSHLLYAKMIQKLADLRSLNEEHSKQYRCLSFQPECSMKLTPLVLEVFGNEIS
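After 23 nl compound addition and a short centrifugation, plates sat for 2 hours at ambient temperature; polarization of fluorescence then indicated loss of VDR binding to peptide SRC2-3.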
PLK1 PBD inh: PLK1 (human) polo-box domain binding inhibition | Plk1 PBD binding of FITC phosphopeptide, fluorescence polarization | Potency, µM, inactives show max response, negative = inhibition, actives largely listed as inhibitors | 2.8% of 360,000 active; also: series mostly up to about 57 µM; % is scaled to controls: 0 for no effect and ±100 for the full control effect; nearly all actives have a fitted effect of over 65% in size
JMJD2A Tudor inh: inhibitors of human JMJD2A Tudor domain; Potency, µM (highest dose often 114 µM), for the others: top-dose activity change, negative = inhibition, hits mostly inhibitors; AlphaScreen JMJD2A-Tudor / H3K4me3 peptide binding; 4.4% of 390,000 active; O75164; also: % is scaled to controls: 0 for no effect and ±100 for the full control effect; nearly all actives have a fitted effect of over 50% in size
HP1b chromo inh: blocks HP1-beta chromodomain binding to methylated histone tails; 0.56% of 390,000 active; AlphaScreen HP1-beta / biotin-H3K9me3 peptide binding; Potency, µM (highest dose often 114 µM), inactives show at the highest dose activity change, negative = inhibition, most hits filed as inhibitors; P83916; also: nearly all actives have a fitted effect of over 70% in size
Target sequence (P83916 whole entry, looked up): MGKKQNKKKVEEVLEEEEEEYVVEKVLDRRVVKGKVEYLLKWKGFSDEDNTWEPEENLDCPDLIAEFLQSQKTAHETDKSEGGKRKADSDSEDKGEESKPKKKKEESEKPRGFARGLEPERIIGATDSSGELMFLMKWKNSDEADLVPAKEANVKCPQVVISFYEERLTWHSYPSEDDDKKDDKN
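HP1-beta protein (50 nM final) preincubated 30 min at room temperature with biotinylated H3(1-18)K9me3 peptide (50 nM) in PBS pH 7.4, 0.01% Tween-20, then compound added for 30 min. AlphaScreen streptavidin donor/nickel chelate acceptor beads (10 ug/mL final), 30 min dark, luminescence read.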
BAZ2B block: inhibitors of human BAZ2B bromodomain. Q9UIF8. AlphaScreen BAZ2B-H3K14Ac peptide displacement. Potency, µM (series often up to 114 µM), without a hit: at the top dose activity change, negative = inhibition, hits mostly inhibitors. 4.4% of 360,000 active. AID 504333; also: % is scaled to controls: 0 for no effect and ±100 for the full control effect; nearly all actives have a fitted effect of over 60% in size
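In this displacement format the biotinylated H3(5-23) peptide acetylated at Lys14 serves as ligand at 50 nM, with BAZ2B at 50 nM in PBS pH 7.4 containing 0.01% Tween-20. Donor and acceptor beads are 10 ug/mL final.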
L3MBTL1 block: blocks human L3MBTL1. Q9Y468. AlphaScreen L3MBTL1–H3K9me1 peptide binding. Potency, µM (top dose mostly 57.1 µM), without a hit: at the highest dose activity, negative = inhibition, most hits filed as inhibitors. 0.66% of 230,000 active; also: % is scaled to controls: 0 for no effect and ±100 for the full control effect; nearly all actives have a fitted effect of over 60% in size
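First, the protein-peptide complex forms for 30 min at room temperature (L3MBTL1 50 nM, biotinylated H3K9me1 peptide 75 nM). Next, compounds are pin-transferred and incubated 30 min. Finally, AlphaScreen beads are added and read after 30 min.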
Starred values were filed as active, the others as inactive; ? = inconclusive; · = no result shown; [ ] = another dose, or the depositor's remark. Calls follow the shape of the dose curve; as a rule, active = well fitted curve in the direction sought with a large enough effect; inconclusive = small, poorly fitted or top-dose-only effect, or another doubt; inactive = no such curve, though single readings can be large; an effect the other way counts as inactive or inconclusive. Potency is read from the fitted curve at half-maximal effect.

SMILES | VDR inh | PLK1 PBD inh | JMJD2A Tudor inh | HP1b chromo inh | BAZ2B block | L3MBTL1 block
CC(NC(=O)Cn1ccsc1=N)C12CC3CC(CC(C3)C1)C2 (stereo not drawn) | -21.5% | 7.52µM* | -24.7%[11.4 µM] | -0.2% | -6.1% | -11.5%
COc1ccc(S(=O)(=O)Nc2cccc(-c3ccc(N4CCCCC4)nn3)c2)cc1F | 8.8% | · | -16.9% | 7.6%[57 µM] | -3.3% | ·
O=C(Nc1nnc(SCc2ccc(Cl)cc2)s1)c1ccco1 | ? | 2.99µM* | ? | 2.5% | 3.8% | 4.4%
Cc1occc1-c1n[nH]c(=S)n1-c1ccccc1 | -16.1% | -6.7% | 7.08µM* | 25.5% | -6.7% | 9.5%
Cc1cc(C)c(C)c(N=Nc2nc3ccccc3n2C)c1C | -14.2% | ? | 11.2µM* | 12.6µM* | 7.94µM* | ?
O=C(NNc1ccnc2cc(Cl)ccc12)C1CCCCC1 | -19.4% | -12.9% | -9.8% | 3.7% | -14.8% | 10.5%
COc1ccc(S(=O)(=O)N2CCC(N3CCN(c4ccccc4OC)CC3)CC2)cc1 | -7.2% | 1.7% | 1.78µM* | 39.8µM* | 39.8µM* | -2.9%
CC1CCCC(NC(=O)CSc2ccc(F)cc2)C1C (stereo not drawn) | 5.6% | -6.6% | -7.0% | 73.5% | -32.8% | ?
O=[N+]([O-])c1cccc(COc2ncnc3cc([N+](=O)[O-])ccc23)c1 | -14.5% | -8.2% | ? | 7.4% | -26.0% | -14.5%
Cn1cnnc1SCC(=O)c1ccc(OC(F)F)cc1 | ? | -15.2% | 31.6µM* | 16.8% | 1.0% | ·
CSc1ccc(C(=S)N2CCCCCC2)cc1 | -16.2% | -24.1% | -18.0% | 42.0% | -9.8% | -4.0%
Cn1c(=O)c2c(ncn2CCCC(=N)N2CCOCC2)n(C)c1=O | -18.9% | ? | 50.1µM* | -7.9% | -2.3% | 7.7%
COc1ccc(N2CCN(C(=O)c3cc4c(-c5ccc(Cl)cc5)nn(C)c4s3)CC2)cc1 | -0.8% | -15.9% | ? | -1.4% | 10µM* | ·
CCOc1ccc(-c2csc(NC(=O)c3cccc(N4C(=O)CCC4=O)c3)n2)cc1 | -3.6% | -6.4% | -0.3% | 0.2% | -17.5% | ·
CCOc1nc(N2CCOCC2)nc(C)c1[N+](=O)[O-] | -9.5% | 29.9µM* | -24.7% | 7.7% | -28.7% | 4.6%
O=[N+]([O-])c1ccc(N2CCCC2)cc1N1CCCC1 | -16.8% | -8.8% | 44.7µM* | 15.8µM* | 25.1µM* | ?
COCC(=O)Oc1c(Sc2ccccc2[N+](=O)[O-])c(C)nn1C(C)(C)C | -22.1% | 11.9µM* | -12.7% | 2.1% | ? | -21.1%
O=S(=O)(c1ccccc1)N(F)S(=O)(=O)c1ccccc1 | -25.7% | 26.7µM* | ? | 50.8% | -30.2% | -7.4%
Cc1ccccc1C(=O)Nc1nnc(-c2ccco2)o1 | -0.3% | -2.7% | 50.1µM* | 38.7% | 50.1µM* | 22.1%
CCN(CC)CC(=O)Nc1cccc2c1C(=O)c1ccccc1C2=O | -8.3% | ? | -19.9% | -2.9% | -26.9% | ·
O=C(CN1C(=O)COc2ccccc2C1=O)c1ccc2c(c1)OCCO2 | -4.4% | 5.4% | 1.6% | 33.8% | 2.6% | ·
COc1cc(C2C(C#N)=C(N)Oc3c2oc(CO)cc3=O)cc(OC)c1OC (stereo not drawn) | -7.7% | -9.1% | 7.08µM* | -12.5% | 1.3% | -3.4%
COC(=O)CCc1nc2ccccc2nc1OC | -16.8% | 1.5% | -20.4% | 5.8% | -4.6% | 4.2%
Nc1ccc(CSc2ccc(Cl)cc2)cc1 | 9.5% | -21.9% | -7.6% | 3.3% | -32.3% | -14.1%
Cc1noc(C)c1COC(=O)c1ccccc1NC(=O)c1ccco1 | 1.6% | 7.2% | 3.4% | 41.5% | 2.3% | ?
SMILES | VDR inh | PLK1 PBD inh | JMJD2A Tudor inh | HP1b chromo inh | BAZ2B block | L3MBTL1 block
CC(C)Oc1ccc(CNC(=O)c2cnc3sc(N4CCCCC4)nn3c2=O)cc1 | 0.3% | · | -10.7% | 58.6% | 11.8% | ·
CCCS(=O)(=O)Nc1cc2c(cc1NCc1ccccc1)n(C)c(=O)n2C | -9.6% | · | -26.0% | 10.6% | 50.1µM* | ·
CCOc1cc(C(=O)Nc2cc3c(cc2N2CCCC2)n(C)c(=O)n3C)cc(OCC)c1OCC | 15.0% | -3.2% | -29.2% | 32.4% | 89.1µM* | ·
Cn1ncc2c(NNC(=O)c3ccc(Cl)cc3Cl)ncnc21 | -3.6% | -15.2% | -9.7% | 25.0% | 13.1% | 27.3%
COC(=O)C1=C(O)/C(=C\c2ccc(CNC(=O)C(=O)Nc3ccc(C)c(C)c3)o2)N=C1C | -4.0% | -18.3% | -26.1% | -8.7% | -4.4% | ·
Cn1c(=O)n(C)c2cc3[nH]cnc3cc21 | -25.1% | 4.7% | -4.1% | 20.4% | ? | ·
O=C1OC(c2ccc(F)cc2)=C/C1=C\c1ccc(O)cc1 | -10.0% | -29.1% | -16.3% | 6.7% | -3.8% | 3.5%
COc1cccc(N=CNc2cccc(OC)c2)c1 | 6.2% | 7.1% | 50.1µM* | -19.7% | · | ·
C/C(=N\Nc1nc2ccccc2[nH]1)c1ccc2c(c1)OCCO2 | -1.9% | -15.8% | 50.1µM* | ? | 31.6µM* | ·
Cc1cc(=O)[nH]c(/N=C(\N)Nc2ccc(Oc3ccccc3)cc2)n1 | 0.3% | 3.1% | 4.2% | 24.7% | -8.9% | ·
Cc1oc2cc([N+](=O)[O-])c(O)c([N+](=O)[O-])c2c1C(=O)c1ccc(Cl)cc1 | -21.7% | ? | 50.1µM* | ? | 31.6µM* | -14.9%
CCCc1cc(=O)oc2cc(C)cc(OC(C)C(=O)NCCCN3CCOCC3)c12 (stereo not drawn) | -0.3% | -16.3% | -13.1% | 29.1% | -31.2% | ·
Cc1cccc(C)c1-n1c(C)cc(/C=N\NC(=O)CC(=O)NC2CCCCC2)c1C | -10.5% | -18.0% | ? | ? | 50.1µM* | -13.3%
CC(=O)N=C1SC2CS(=O)(=O)CC2N1c1ccc(-c2nc3ccc(C)cc3s2)cc1 (stereo not drawn) | · | · | · | · | -3.6% | -7.2%
Cc1cc(O)c(C=O)c(O)c1C(=O)O | 8.5% | · | · | · | · | ·
COCCn1c(=O)[nH]c2cc(C(=O)NCC3CCCO3)ccc2c1=O (stereo not drawn) | -1.6% | -13.2% | 6.1% | 15.3% | 10.2% | 13.1%
Cc1nn(CCCC(=O)O)c(C)c1[N+](=O)[O-] | -3.7% | 6.7% | -8.3% | 35.7% | -16.6% | -0.3%
COc1ccc(CN2CCCCC2C(=O)Nc2ccc(OC)c(OC)c2)cc1OC (stereo not drawn) | -1.7% | 1.3% | -18.2% | 15.9% | -8.5% | -4.6%
CSCCOC(=O)C1=C(C)Nc2ccc(C)cc2S1 | ? | 18.9µM* | 79.4µM* | -66.9% | 44.7µM* | ·
CCNC(=O)CCCN1C(=O)CCn2nc(-c3cccn3C)cc21 | 11.2% | · | -21.1% | 5.5%[57 µM] | ? | ·
